Compound activity: PubChem BioAssay, National Center for Advancing Translational Sciences (NCATS)
Only some compounds are listed: those with a hit (about 7.4% of all), similar ones and a draw of the others.
SMN2 splice enh: increases expression of the SMN2 splice variant; AID 1458; Potency, µM (series often up to 46.1 µM), inactives show top-dose activity change, positive = activation, most hits filed as activators; hit rate 2.8% among 210,000; HEK293 SMN2-luciferase splicing reporter, luminescence, 30-36 h; note: % of control where 0% means no effect; nearly all actives have a fitted effect of over 55% in size
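HEK293 cells carry an SMN2 […]–luciferase reporter in which exon 7 inclusion puts luciferase in frame. Cells were plated 10-12 h before compound addition, then incubated 30-36 h at 37C. ONE-Glo luminescence was read; sodium butyrate at 4.5 mM final served as control.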
ELG1 genotoxic: induces genotoxicity in HEK293T cells with luciferase-tagged ELG1; HEK293T ELG1-luciferase reporter, luminescence, 16 h; Potency, µM (doses to about 46 µM), for the others: at the highest dose activity change, positive = activation, actives largely listed as activators; hit rate 1.3% among 330,000; AID 504466; note: % of control where 0% means no effect; nearly all actives have a fitted effect of over 60% in size
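After overnight (16 hr) compound treatment at 37 °C, ELG1-luciferase HEK293T cells were lysed with ONE-Glo; luminescence quantified 30 min later at room temperature.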
NPC1 promoter act: activators of NPC1 promoter | Huh7 NPC1 promoter luciferase reporter, 24 h | hit rate 2.4% among 320,000 | Potency, µM (highest dose often 9.22 µM), for the others: at the highest dose activation, actives largely listed as activators; note: % of control where 0% means no effect; nearly all actives have a fitted effect of over 60% in size
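Cells: Huh7 expressing luciferase under the NPC1 promoter, 1500/well. Seeded 2 h, compound added, incubated 24 h at 37 °C. Luciferase reagent, 10 min ambient, then luminescence.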
FLuc counter: inhibits or activates purified firefly luciferase, miR-21 counter-screen; Potency, µM (doses to about 57.5 µM), for the others: at the highest dose activity change, negative = inhibition, actives largely listed as inhibitors; AID 588342; P08659; purified FLuc, Km substrates, luminescence inhibition; hit rate 6.9% among 360,000;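 note: plate controls were vehicle for no effect and reference inhibitor for full effect; nearly all actives have a fitted effect of over 55% in size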
Target sequence (P08659 whole entry, looked up): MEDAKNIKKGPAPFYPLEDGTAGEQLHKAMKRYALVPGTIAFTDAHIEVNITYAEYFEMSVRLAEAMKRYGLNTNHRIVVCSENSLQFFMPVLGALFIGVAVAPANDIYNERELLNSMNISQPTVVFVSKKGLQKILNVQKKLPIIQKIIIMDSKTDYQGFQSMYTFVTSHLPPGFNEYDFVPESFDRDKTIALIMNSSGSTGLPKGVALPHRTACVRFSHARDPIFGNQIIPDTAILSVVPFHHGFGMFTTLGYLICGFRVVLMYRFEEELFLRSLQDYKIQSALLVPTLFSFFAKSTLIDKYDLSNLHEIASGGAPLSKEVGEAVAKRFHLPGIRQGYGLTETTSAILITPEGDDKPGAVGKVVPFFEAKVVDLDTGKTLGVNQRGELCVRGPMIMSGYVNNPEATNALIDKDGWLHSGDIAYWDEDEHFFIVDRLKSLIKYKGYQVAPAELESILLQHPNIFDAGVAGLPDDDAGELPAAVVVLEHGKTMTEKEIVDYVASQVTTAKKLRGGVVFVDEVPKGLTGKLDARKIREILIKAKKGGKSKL
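Purified P. pyralis luciferase, 10 nM final, with Km-level 10 uM D-luciferin and 10 uM ATP in 50 mM Tris acetate pH 7.5, 10 mM Mg acetate, 0.01% Tween-20, 0.05% BSA; 6-point qHTS titration about 60 µM downward; luminescence read.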
Rab9 promoter act: activators of Rab9 promoter; Potency, µM (titrated, usually from 9.22 µM), without a hit: at the highest dose activation, negative = inhibition, actives largely listed as activators; AID 485297; Huh7 Rab9 promoter-luciferase reporter, luminescence, 24 h; hit rate 2.8% among 320,000; note: % of control where 0% means no effect; nearly all actives have a fitted effect of over 60% in size
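Using Huh7 cells stably transfected with Rab9 promoter–luciferase, compounds were incubated 24 h at 37 °C, 5% CO2; luciferase luminescence was read 10 min after reagent addition.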
Numbers without * were called inactive; ? = inconclusive; . = not tested or not shown; [ ] = remark or other dose. Calls come from the whole dose curve; as a rule, active = well fitted curve in the direction sought with a large enough effect; inconclusive = small, poorly fitted or top-dose-only effect, or another doubt; inactive = no such curve, though single readings can be large; an effect the other way counts as inactive or inconclusive. Potency is the fitted concentration of half-maximal effect.

SMILES | SMN2 splice enh | ELG1 genotoxic | NPC1 promoter act | FLuc counter | Rab9 promoter act
CCn1cc(C(=O)NCc2ccc(C)cc2)c(=O)c2cc(S(=O)(=O)N3CCCCCC3)ccc21 | . | . | . | -13% | .
Oc1c(Br)cccc1/C=N/c1ncn[nH]1 | . | -1% | 1% | 5% | -5%
Cc1cccc(NC(=O)c2cn(-c3ccccc3)nc2-c2ccccc2)c1 | 8% | 1% | -2% | 13µM* | -1%
Cc1c(NC(=O)c2ccc3c(c2)C(=O)N(Cc2ccco2)C3=O)cccc1C(=O)O | -8% | 1% | 0% | 15µM* | -9%
Cc1ccc2nc(-c3ccc(SCC(=O)Nc4ccc5c(c4)OCCO5)nc3)[nH]c2c1 | ? | ? | 3.2µM* | 0.6µM* | 2.8µM*
c1ccc(-c2csc(NC3CCCCC3)n2)cc1 | . | 5.2µM* | 0.79µM* | 1.7µM* | 1µM*
COc1ccc(OC)c(C(=O)/C=C/c2cccnc2)c1 | . | 0% | -7% | 2% | -8%
CCC(C)NC(=O)CSc1nc2cc3c(cc2c(=O)n1Cc1ccc(C(=O)NCCc2ccc(OC)c(OC)c2)cc1)OCO3 (stereo not given) | . | . | . | 0% | .
COc1c(O)ccc2c1CN1CCc3cc4c(cc3[C@@H]1C2)OCO4 | -6%[9.22 µM] | . | . | . | .
CCc1ccc(NC(=S)N2CCN(C)CC2)cc1 | . | ? | 29% | 6µM* | ?
C/C(=N\NC(=O)c1ccccc1)c1ccc2c(c1)OCO2 | 27% | 18µM* | ? | 15µM* | 2.8µM*
Cc1ccc(/C=C/C(=O)c2nc3ccccc3[nH]2)cc1 | ? | 1% | 0% | 0.76µM* | 11%
CCCCc1ccc(-c2ccc(Br)cc2O)nc1 | ? | 1.3µM* | 1.4µM* | 0.85µM* | 0.79µM*
CCOC(=O)c1cc2c(s1)-c1c(C)cccc1OC2 | 0% | ? | ? | 13µM* | ?
O=c1c2ccccc2cnn1CCOc1ccccc1 | . | ? | 0.089µM* | 0.3µM* | 0.1µM*
Cc1ccc(-c2ccc(CCC(=O)O)o2)cc1 | ? | 11% | 4% | 11µM* | 19%
CCn1c2ccccc2c2cc(NC(=O)COC(=O)c3ccc(NC(=O)CC#N)cc3)ccc21 | . | 23µM* | -2% | 14% | -1%
O=C(N/N=C/c1ccccn1)c1cc(-c2ccc(Cl)cc2)nc2ccccc12 | -81% | 17% | 0% | 6.7µM* | -4%
C#CCSc1nnc(-c2ccc(OC)cc2)o1 | ? | 10µM* | 2.8µM* | 7.6µM* | 2.8µM*
CC(Sc1nnc(-c2ccco2)o1)C(=O)Nc1ccc(OC(F)F)cc1 (stereo not given) | . | 7% | . | . | .
Cc1ccc(Oc2c(C(F)(F)F)oc3cc(OCC(=O)NC4CCCCC4)ccc3c2=O)cc1 | 4% | . | . | 4% | .
O=C(Nc1cccc(F)c1)c1ccc(-c2ccccc2)s1 | 16% | . | . | 2.1µM* | .
CCCN1CCN(C(=O)c2ccc(F)c(S(=O)(=O)N3CCOCC3)c2)CC1 | . | -1% | 1% | 3% | -5%
COc1ccccc1NC(=O)c1ccccc1C(=O)N(C)Cc1ccccc1 | . | -3% | . | . | .
O=C(/C=C/c1ccnc2ccccc12)c1cccs1 | 7.1µM* | ? | 0.56µM* | 0.067µM* | 0.32µM*
SMILES | SMN2 splice enh | ELG1 genotoxic | NPC1 promoter act | FLuc counter | Rab9 promoter act
c1ccc(-c2ncc3c(ccc4ccccc43)n2)cc1 | 0.5µM* | 0.65µM* | 4µM* | 0.085µM* | 0.79µM*
C=CCSc1nc2c(N)ncnc2n1[C@@H]1O[C@H](CO)[C@@H](O)[C@@H]1O | -8%[9.22 µM] | . | . | . | .
COC(=O)C1=C(CN2CCc3ccccc32)NC(=O)NC1c1cc(C)ccc1C (stereo not given) | 4.5µM* | -3% | 2% | 0% | -9%
COc1ccc(C(C)=O)cc1COC(=O)c1cnc(C)cn1 | 2.2µM* | 2% | -4% | -2% | -3%
CCN1/C(=C/C=C/C=C/c2sc3ccccc3[n+]2CC)Sc2ccccc21 | -90% | -8% | -38% | 15µM* | -32%
COc1cccc(-c2nn(-c3ccc(C)cc3)cc2C(=O)N2CCc3cc(OC)c(OC)cc3C2)c1 | . | -22% | -3% | 5.4µM* | 1%
COC(=O)N[C@@H](CCc1ccccc1)/C(C(=O)OC)=C(\C)NCc1ccccc1 | 12% | . | . | . | .
CCOc1ccc(-n2nc(CO)c(C(=O)NCc3cccc(OC)c3)n2)cc1 | -14% | . | . | 15µM* | .
COc1ccc(C(=O)Nc2cc(C)on2)cc1 | 13µM* | ? | 2µM* | 6.7µM* | 1.8µM*
CCOc1ccc(N(CC(=O)NCc2ccccc2C)S(C)(=O)=O)cc1 | . | ? | 3.2µM* | 13µM* | ?
O=C(Cn1nc(C(=O)O)c2ccccc2c1=O)Nc1cc(C(F)(F)F)ccc1-n1cncn1 | . | 1% | 2% | 4% | 1%
COC(=O)CSc1ncccc1-c1nc2ccccc2[nH]1 | 11% | ? | 15% | 13µM* | -1%
COc1cccc(NC(=O)c2sc(NC(=O)c3ccncc3)nc2C)c1 | . | -4% | -2% | 19µM* | 0%
COc1ccc(C(=O)Nn2c(SCC(=O)NCc3ccco3)nc3ccccc3c2=O)cc1 | ? | ? | 0.32µM* | 0.21µM* | 0.089µM*
Cc1ccc(OCCCC(=O)Nc2nc3ccccc3[nH]2)cc1 | 9% | 0% | 7% | 3% | 3%
COc1ccc(-c2nsc(NC(=O)c3oc4cc(C)c(C)cc4c3C)n2)cc1 | 4% | . | . | -6% | .
Cc1cc(-c2ccc(Br)cc2)n[nH]1 | ? | ? | ? | 19µM* | ?
COC(=O)CC1=NN(c2nc3ccccc3s2)C(=O)/C1=C/N(C)C | 2% | -6% | 15% | ? | 17%
O=C(NNC(=S)NC1CCCCC1)c1ccc(Cl)s1 | 13µM* | -2% | 27% | ? | ?
Cc1cc2c(s1)c1c(n2C)C(=O)N(Cc2ccccc2F)C1 | . | . | 0% | -8% | 2%
O=C(/C=C/c1ccco1)Nc1nnc(-c2ccco2)s1 | . | 5% | 0% | 0% | 20%
O=c1cnn([C@@H]2O[C@H](CO)[C@@H](O)[C@H]2O)c(=O)[nH]1 | 2µM* | -12% | -6% | 3% | 1%
COc1ccc(C(=O)N/N=C/c2cccc3cccnc23)cc1 | -14% | 2% | -4% | 7.6µM* | -10%
C=CCSc1ncnc2c1oc1nc3c(cc12)COC(C)(C)C3 | . | ? | ? | 13µM* | ?
C/C(=N\OCc1ccc(C#N)cc1)c1ccccc1 | 16µM* | 18µM* | ? | 11µM* | 3.2µM*
COc1cc(N=Nc2c(O)c3ccccc3[nH]c2=O)c(OC)cc1N=Nc1ccccc1 | . | -4% | 3% | 15µM* | -1%
COc1cccc(-c2nc(-c3ccc(Br)o3)no2)c1 | . | ? | 0.89µM* | 0.67µM* | 0.56µM*
Cc1ccc(N2C(=O)c3ccccc3C2Nc2ccccc2F)nc1 (stereo not given) | -5% | 2% | -5% | 0% | 20%
CCOC(=O)CNC(=O)CSc1nc(-c2cccc(C)c2)ns1 | 5% | -4% | 2% | 24µM* | 6%
C/C(=N\NC(=O)c1ccccn1)c1ccc(C(=O)O)s1 | 3% | ? | -3% | ? | -2%
